# This is a sample that favours compounds with a hit; in the whole collection about 3.1% have one here.
# Anthrax LF prot = inhibitors of Bacillus anthracis lethal factor protease. multiplex microsphere protease cleavage assay, LF. P15917. 360,000 tested, 0.12% active. AID 588501. inhibition, % at 10 µM; further: plate controls were buffer without enzyme for full effect and enzyme alone for no effect
# SSB-PriA inh = inhibitors of Klebsiella pneumoniae PriA binding to SSB C-terminal tail | AlphaScreen SSBct-PriA binding, biotinylated peptide | inhibition, % at 33 µM | 430,000 tested, 0.6% active | AID 1272365; in the data active means inhibition mostly above about 37%, no sharp cut-off; inactive means mostly below about 20%;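 further: plate controls were negative control peptide for no effect and reference peptide for full effect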
# BoNT-A LC inh2 = blocks Botulinum neurotoxin A light chain protease. multiplex microsphere protease substrate cleavage, flow cytometry. inhibition, % at 10 µM. 360,000 tested, 0.17% active; further: plate controls were buffer without enzyme for full effect and enzyme alone for no effect
# BoNT F protease = inhibitors of Botulinum neurotoxin F light chain protease; 360,000 tested, 0.22% active; Multiplex microsphere protease cleavage assay, flow cytometry; inhibition, % at 10 µM; in the data active means inhibition above about 35%, passing the limit was not always enough; inconclusive means no clear call, values can overlap the other calls; further: plate controls were buffer without enzyme for full effect and enzyme alone for no effect
# Autofluor counter = counter-screen for toxin protease inhibitors: compound fluorescence. compound autofluorescence counterscreen, microsphere flow cytometry; active compounds read high. fluorescence intensity (test concentration not listed). 360,000 tested, 3.1% active. AID 624483; in the data active means fluorescence intensity above about 16000; inconclusive means no clear call, values can overlap the other calls
# Active calls of the source: *; u = inconclusive; x = no result shown. Unless noted, no stated cut-off is given here; in the data, active means inhibition above about 30%; inconclusive means no clear call, values can overlap the other calls; inactive means below that.
SMILES,Anthrax LF prot,SSB-PriA inh,BoNT-A LC inh2,BoNT F protease,Autofluor counter
C[C@](O)(CNC(=O)Cc1cccs1)c1ccc(-c2ccccc2)cc1,x,-16,x,x,x
CCOC(=O)c1ccc(NS(=O)(=O)c2cc(-c3nnnn3CC)ccc2OC)cc1,-2,-4,u,0,19076*
CCOC(=O)c1sc2nc[nH]c(=O)c2c1C,3,-17,0,3,2413
O=C(NCCOc1ccc(-c2ccco2)nn1)c1cccc(C(F)(F)F)c1,x,19,x,x,x
Cc1ccc(-n2c(SCC(N)=O)nnc2-c2ccc(S(=O)(=O)N3CCCCC3)cc2)c(C)c1,-1,-33,1,0,16453*
O=S(=O)(/C=C/c1ccccc1)Nc1ccc(N2CCOCC2)cc1,-9,4,0,-12,2394
Cc1ccc(C)c(Cn2cnc3c(nnn3-c3ccc(F)cc3)c2=O)c1,1,-11,-1,0,16844*
CCOC(=O)c1cnn(-c2nc(-c3cccc(F)c3)cs2)c1C(F)(F)F,-3,-36,2,-2,19380*
CC1Cc2ccccc2N1C(=O)CN1C(=O)COc2ccccc21 (configuration not stated),3,-20,0,-9,3595
Cc1ccc(-n2ncc3c(C4CC4)n[nH]c(=O)c32)cc1C,x,-10,x,x,x
Cc1cccc(NC(=O)CN2CCC(C(=O)c3ccc4c(c3)OCCO4)CC2)c1,7,-7,0,-8,3710
Cc1nn(Cc2ccccc2)c(C)c1NC(=O)c1cc(-c2ccco2)on1,2,-5,2,0,20385*
CC1(C)COc2cc(NC(=O)COc3ccc(F)cc3)ccc2NC1=O,x,16,x,x,x
CC(C)(c1cc(Br)c(OCC2CO2)c(Br)c1)c1cc(Br)c(OCC2CO2)c(Br)c1 (configuration not stated),x,-5,x,x,x
C=CCOC(=O)C1=C(C)NC(=O)NC1c1ccc(N(C)C)cc1 (configuration not stated),x,4,x,x,x
O=C(NC1CCCC1)C(c1ccc(F)cc1)N(Cc1ccccc1)C(=O)c1csnn1 (configuration not stated),-1,-4,-2,-11,3628
O=C(O)c1cc(-n2cccn2)ccn1,x,75*,x,x,x
Cc1ccc2ncc(NC(=O)c3ccc(F)cc3)c(=O)n2c1,0,-3,0,22,3357
Cc1ccc(S(=O)(=O)Cc2ccc(C(=O)NCCCN3CCN(C)CC3)o2)cc1,-2,4,u,-4,23094*
COc1ccccc1-c1nnc(SCC(=O)Nc2c(Cl)cccc2Cl)o1,-2,-3,3,4,19236*
CN(C)c1ccc(C(=O)c2ccccc2)cc1,-2,-25,-2,-3,17206*
CCN(CC)S(=O)(=O)c1ccc(Cl)c(C(=O)Nc2nnc(C)s2)c1,-6,-3,u,-8,23810*
CC(=O)c1sc(Nc2ccccc2)nc1C,-6,x,-1,-3,5881
O=C1N=C(N2CCOCC2)SC1=C1CCCCC1,-1,0,1,4,20921*
C=CCn1c(CCNC(=O)c2cccs2)nnc1SCC(=O)Nc1cccc(Cl)c1C,1,37,u,-3,20193*
SMILES,Anthrax LF prot,SSB-PriA inh,BoNT-A LC inh2,BoNT F protease,Autofluor counter
CCn1c(SCC(=O)NCc2ccco2)nc2ccccc2c1=O,-2,-12,-1,-4,4683
O=S(=O)(N/N=C/c1ccc2c(c1)OCCO2)c1ccccc1,-1,x,0,1,22257*
C=CCn1c(SC)nc2sc3c(c2c1=O)CCc1ccccc1-3,0,-2,0,1,2256
COC(=O)CSc1nnc(Cc2cc(=O)[nH]c(=O)[nH]2)n1-c1cccc(OC)c1,-2,-34,0,4,3913
COCCNC(=O)C(=O)NCC1CCN(C(=O)OC)CC1,x,-17,x,x,x
CCc1ccc(CNC(=O)CN2C(=O)COc3ccccc32)cc1,7,-6,1,-5,10136
O=C(Oc1ccc(Cl)c2cccnc12)c1ccco1,-7,52*,0,4,2989
CCCN1CNC(=S)N(c2cccc(C)c2C)C1,-19,-20,u,22,14518
Cc1ccccc1-c1nnc(SCC(=O)Nc2cccc(C)c2C)o1,-3,-9,u,5,19363*
CCOC(=O)c1cc(-c2ccc(C)cc2)n(CCC(=O)NCCN(C)C)c1C,-6,10,0,-2,22889*
CC(C)(C)NC(=O)c1ccnc(C(C)(C)C)c1,-19,3,18,20,17617*
N#Cc1c(NC(=O)c2ccccc2Cl)n(Cc2ccccc2)c2nc3ccccc3nc12,9,53*,31*,1,2894
CCC(C)c1ccccc1OCC(O)CN1CCN(C(c2ccccc2)c2ccccc2)CC1 (configuration not stated),x,-8,x,x,x
CCOC(=O)N1CCC(NC(=O)C2CCN(C(=O)N3CC(C)Oc4ccccc43)CC2)CC1 (configuration not stated),0,-6,-1,1,16437*
